Source: ChEMBL document CHEMBL3988442, “University of Dundee, Small-Polar-MMV Screening Library” (2021)
The campaign covered roughly 48,000 compounds. About 13,000 (27%) showed an effect of 50% or more. Some of the results follow.

system: Wolbachia pipientis; assay: Anti-Wolbachia Cell-Based Screen; assay type: functional; parameters: scale not given: in the data most compounds retested in dose-response had high values; conditions: 5 µM

| Compound | Percent Effect |
| --- | --- |
| CCN1CC(CN(C)Cc2nc(-c3ccc(C)o3)oc2C)CC1=O (stereo not drawn) | 106.5% |
| CC(=O)N[C@@H]1CN(C(=O)CC2CC2)C[C@H]1O | 207.4% |
| CC(C)COCCCNC(=O)NCC(O)c1cccc(F)c1 (stereo not drawn) | 93.97% |
| CC(=O)c1cn(CCC(=O)N[C@H](C(=O)O)C(C)C)c2ccccc12 | 14.47% |
| COc1ccc(Cl)cc1NC(=O)CCNc1ccc(C#N)cn1 | -1.327% |
| CN1CCCN(S(=O)(=O)c2cn(C)cn2)c2cc(F)ccc21 | -12.29% |
| Cc1ccc(N2CCCC(NCC(=O)Nc3cc(C)no3)C2)nn1 (stereo not drawn) | 8.409% |
| CN(Cc1ccc(-n2cncn2)cc1)Cc1ncc[nH]1 | -14.86% |
| O=C(O)C(F)(F)F.O=C(c1ccccc1)N1CCO[C@@H]2CN(c3ncccn3)C[C@@H]2C1 | 5.105% |
| COc1ccc(C2CCCCCN2S(=O)(=O)N(C)C)cc1 (stereo not drawn) | -32.58% |
| O=C(C1CCN(Cc2nc(-c3ccco3)no2)CC1)N1CCCC1 | 109.9% |
| Cc1n[nH]c(SCC(=O)N2C[C@H]3CC[C@@H]2CN(c2ncccn2)C3)n1 | -6.945% |
| O=C(NC[C@H]1CC[C@H](c2ccnc3ncnn32)CC1)c1ccccn1 | 132.7% |
| CCc1cc(N2CCC(NCCc3ccc(C)o3)CC2)nc(C)n1 | 97.78% |
| CS(=O)(=O)N[C@@H]1CCN(Cc2ccncc2)[C@H]1Cc1cccnc1 | -7.843% |
| CN1CCN(C2CCN(Cc3noc(-c4ccccc4)n3)CC2)C1=O | -0.9175% |
| O=C(c1ccc2c(c1)COC2)N1CCN(CC2CC2)CC1 | -6.158% |
| Cn1cncc1C(=O)N1CCOC2(COCCN(CC3CC3)C2)C1.O=C(O)C(F)(F)F (stereo not drawn) | 104.1% |
| CS(=O)(=O)N1CCCC(C(=O)N2CCOc3ccccc32)C1 (stereo not drawn) | -6.293% |
| COc1ccccc1OCC(=O)n1nc(C)c(C)c1C | -12.46% |
| Cc1ncc(CN(C)CC2CCCN2c2cccnn2)s1 (stereo not drawn) | 0.5019% |
| CC(C)C1CN(c2ncccn2)CCC(=O)N1Cc1ccc(F)cc1 (stereo not drawn) | -1.405% |
| CCc1nc(CN(C)C2CCN(CCc3ccccn3)C2)no1 (stereo not drawn) | 16.6% |
| Cc1ccccc1C(CNC(=O)CSc1nnc(N)s1)N(C)C (stereo not drawn) | -0.498% |
| O=C(NCc1ccccn1)c1cnc(C2CCCN2)cn1 (stereo not drawn) | 135% |
| Cc1ccc(N2CCC3(CCN(C(=O)C4CCOC4)CC3)CC2)nn1 (stereo not drawn) | -12.92% |

| Compound | Percent Effect |
| --- | --- |
| c1n[nH]cc1CCCN1CCC(OC2CCCCC2)CC1 | 7.391% |
| Cn1cccc1C(=O)N1CC[C@H]2[C@@H]1CCC(=O)N2c1ccccc1 | -9.424% |
| CC(c1ccon1)N(C)C(=O)C1CCN(C(=O)C2CC2)CC1 (stereo not drawn) | 3.184% |
| CN1CCC(CNC(=O)NCc2ccc(N(C)C)cc2)CC1 | -5.904% |
| CCc1nc2n(n1)CC(Nc1nc(C)cc(N(C)C)n1)CC2 (stereo not drawn) | 2.422% |
| CSCC[C@H](NC(=O)Cn1ccc2c(Cl)cccc21)C(=O)O | 2.833% |
| O=C(Nc1ccccc1)N1C[C@H]2C[C@H](C(=O)N3CCOCC3)[C@@H](C1)O2 | 114.8% |
| CCOC(=O)CNc1nc(COC)nc2c1cnn2C | 5.543% |
| O=C1Nc2ccccc2CNC12CCN(CC1CCNC1)CC2 (stereo not drawn) | 113.7% |
| COCCN(Cc1cc(O)nc2ccccc12)C(=O)NC(C)C | 129.1% |
| Cc1ncsc1CCN(C)C(=O)CN1CCCCCC1=O | -1.63% |
| CCc1ncc2c(n1)CN(CC(=O)Nc1ccc(Cl)cn1)CC2 | -11.22% |
| Nc1cc(-c2cncnc2C2CCN(C(=O)c3ccccc3)C2)ccn1 (stereo not drawn) | 132.6% |
| CSCCC(O)C(=O)N1CCCN(Cc2cccnc2)CC1 (stereo not drawn) | -2.174% |
| CNc1nc(CNC(=O)Nc2cccc(-c3nnco3)c2)cs1 | -5.762% |
| COc1cc(F)ccc1NC(=O)NC(C)C(=O)NC(C)(C)C (stereo not drawn) | -5.015% |
| COc1ccc(Cl)cc1C(=O)NCCNc1cnccn1 | 117.3% |
| COCC1CN(C(=O)c2cccn2C)Cc2c1cnn2CC1CC1.O=C(O)C(F)(F)F (stereo not drawn) | 4.422% |
| Cc1nn(C)c(C)c1CC(=O)N1CCC(Nc2cccnn2)CC1 | -9.502% |
| Cn1cc(C(=O)NC[C@H]2OC[C@@H]3CCN(C4CCOCC4)C[C@@H]32)cn1.O=C(O)C(F)(F)F | -10.96% |
| C[C@@H]1CN(c2cccnn2)CC[C@@]1(O)C1CCOCC1 | 104.1% |
| Cn1ccc(C(=O)N2CCCC(CNS(C)(=O)=O)C2)cc1=O (stereo not drawn) | -3.744% |
| O=C(O)[C@H]1OCC(=O)N(Cc2cccc(F)c2)[C@@H]1c1ccc(Cl)cc1 | 104.6% |
| O=C(O)Cc1cccc(-n2ccnc2-c2ccc(F)c(Cl)c2)c1 | -0.5745% |
| COC(=O)N1CC(C)=C(C)CN1C(=O)Nc1ccc(Cl)cc1 | 87.33% |
| O=C(c1ccncc1F)N1CCCC1c1nc(-c2ccccc2)n[nH]1 (stereo not drawn) | 0.33% |

| Compound | Percent Effect |
| --- | --- |
| CCNC(=O)NC(=O)C(C)N1CCCc2cc(OC)ccc2C1 (stereo not drawn) | -0.429% |
| O=C(Cc1ccc(F)cc1)NCC1CCN(Cc2ccsc2)CC1 | 152.7% |
| Cc1csc(CCNC(=O)C2CCN(CC(N)=O)CC2)n1 | -1.435% |
| O=C(NCCNc1ncccn1)NCCc1c(F)cccc1F | 4.613% |
| Cc1ccc(CN2CC[C@@H]3[C@@H](CO[C@H]3CN3CCN(C)CC3)C2)s1.O=C(O)C(F)(F)F.O=C(O)C(F)(F)F.O=C(O)C(F)(F)F | 97.55% |
| CCN(C)c1ncnc2c1CCN(CC1CCOC1)CC2.O=C(O)C(F)(F)F (stereo not drawn) | -11.17% |
| Cc1csc2c(C3CCCN(C(=O)CCCn4cncn4)C3)nc(C)n12 (stereo not drawn) | 105.3% |
| COc1cc(C(=O)N2CCCS2(=O)=O)ccc1C | -0.1842% |
| CC(C)(O)CCc1cccc(C(=O)NCCC2CCOC2)c1 (stereo not drawn) | -27.94% |
| COCC(=O)NCC[C@H]1CC(C)(C)Oc2ccccc21 | 119% |
| CNC(=O)c1ccc(-c2ccc(CNS(=O)(=O)N(C)C)cc2)nc1C | 96.06% |
| Cc1nn(C)c(C)c1OCC(=O)NCC(O)c1ccco1 (stereo not drawn) | 9.29% |
| CCn1nc(C)c(CN(CCCOC)Cc2ccccn2)c1C.O=C(O)CC(O)(CC(=O)O)C(=O)O | 71.01% |
| Cc1c[nH]cc1C(=O)N1CCN(CCc2cccs2)CC1 | -2.994% |
| Cc1ncc2c(n1)CN(CCOCC(F)(F)F)CC2 | -8.792% |
| COCCN1CCC(CN(C)c2ncnc3c2c(C)nn3C)C1 (stereo not drawn) | -22.39% |
| OCC(O)CSCc1cc(Cl)ccc1Cl (stereo not drawn) | -6.234% |
| Cc1ccc(N(C)C2CCN(C(=O)c3ccsc3)CC2)nn1 | -0.5839% |
| COc1ncccc1C(=O)N1CCCC1c1nc(-c2ccccc2)n[nH]1 (stereo not drawn) | 0.4619% |
| Cc1cccnc1CNC[C@H]1Cn2cc(-c3ccccc3)nc2CO1 | 6.747% |
| FC(F)(F)c1ccnc(N2CCCOCC2)c1 | 1.908% |
| CC(C)(NS(C)(=O)=O)C(=O)NCc1cccc(Br)c1 | -10.37% |
| CC(C)(C)c1cnc(CNc2cccc(Cn3cnnc3)c2)o1 | -22.9% |
| Cc1nc(CN2CCC(CNC(=O)Nc3ccccn3)CC2)oc1C | 15.98% |
| COc1ccc(NC(=O)N2CCCC2c2ccncc2)cn1 (stereo not drawn) | -8.379% |
| COc1cccc(O)c1CN1CCCC(Nc2cccc(F)c2)C1 (stereo not drawn) | -13.27% |

| Compound | Percent Effect |
| --- | --- |
| COCc1nc2cc(NCc3scnc3C)ccc2o1 | 5.426% |
| N#Cc1cnn(-c2ccc(C(=O)Nc3ccccn3)cc2)c1N | 2.958% |
| CC(C)c1cc(NC(=O)c2cccnc2)[nH]n1 | 108.7% |
| CSc1cc2c(cc1NC(=O)N(C)Cc1cnn(C)c1)OCCO2 | -6.777% |
| CN(C)C1CCCN(C(=O)CCc2csc(N)n2)CC1 (stereo not drawn) | -10.57% |
| CC(=O)NCC(=O)N1CCOCC(Cc2ccc3c(ccn3C)c2)C1 (stereo not drawn) | 143.9% |
| Cc1ncsc1C(=O)NC1CCN(CC(=O)N(C)C(C)(C)C#N)CC1 | -1.04% |
| O=C(c1ccc2sccc2c1)N1CCC(C(=O)O)(n2ccnc2)CC1 | -1.881% |
| CCc1ccc(OCCN(C)C(=O)c2ccncc2Cl)cc1 | -12.28% |
| COCC(=O)N1CC[C@@H](OCC2CC2)[C@@H]1Cc1cccnc1.O=C(O)C(F)(F)F | 1.513% |
| O=C(CCC1CCCCC1)NCc1nnc2ccccn12 | -0.7171% |
| CS(=O)(=O)CCC(=O)Nc1cc(F)ccc1OCC1CCCO1 (stereo not drawn) | 92.36% |
| CN1CCC(N(C)CCC(=O)N2CCC(OCc3ccccc3)CC2)C1 (stereo not drawn) | -15.08% |
| COc1ccccc1S(=O)(=O)N1CCC(Oc2cccnn2)CC1 | -12.85% |
| Cc1ccc(-c2nc(C(=O)N(C)CC(=O)N(C)C)cs2)c(C)c1 | -25.77% |
| Cc1ccc(CNC(=O)CN2CCN(CCO)CC2)s1 | 0.0165% |
| COc1ncccc1CNc1cc(N2CCCC2CO)ncn1 (stereo not drawn) | 0.4879% |
| O=C(Cc1ccsc1)N1CCOC(c2nc(-c3ncccn3)no2)C1 (stereo not drawn) | 131.4% |
| O[C@@H]1C[C@@H](c2nc(Cc3ccccc3)no2)N(CC2CC2)C1 | 3.423% |
| CCc1cc(N2CCC(NC(=O)CCC3CCCO3)CC2)ncn1 (stereo not drawn) | -4.201% |
| COCCN1C(=O)CCC12CCCN(Cc1ccccc1F)C2.O=C(O)C(F)(F)F.O=C(O)C(F)(F)F (stereo not drawn) | -19.88% |
| CCOc1cccc(CN2CCCC(Nc3ccc(F)cc3)C2)c1O (stereo not drawn) | -11.06% |
| Cc1ccccc1C(=O)Nc1ccc(OC2CCN(C)CC2)cc1 | -1.73% |
| COC1CCN(S(=O)(=O)N2CCCC(c3cccc(C(=O)O)c3)C2)CC1 (stereo not drawn) | 12.84% |
| O=C(CC1Cn2ncnc2NC1=O)Nc1ccccc1 (stereo not drawn) | 119.2% |
